Vc quorum ag: inducers of Vibrio cholerae quorum light production without autoinducers, primary screen, BH1578 luxS cqsA deficient, single point. 350,000 tested, 0.16% active. V. cholerae BH1578 lux reporter, luminescence, 6 h. activation, % at 18.7 µM; in the data active = activation mostly above about 9.7%, no sharp cut-off
PfHsp40 yeast: rescue of yeast from PfHsp40 toxicity, primary screen, S. cerevisiae, ATP luminescence; S. cerevisiae expressing PfHsp40, growth rescue; growth rescue, % at 12.5 µM; 340,000 tested, 0.68% active; in the data active = growth rescue above about 28%, passing the limit was not always enough;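 also: yeast W303a lacking pdr1 and pdr3 grown in galactose medium; growth measured after three days at 30 °C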
PrP UTR inh: inhibition of PrP 5' UTR reporter expression; cell-based PrP 5' UTR mRNA reporter, plate reader; inhibition, % (test concentration not listed); 340,000 tested, 0.35% active; AID 488862, 2010; in the data active = inhibition above about 52%; also: 0 = median of the neutral control wells
3CLpro inhibitor: SARS-CoV 3CLpro protease inhibitors, primary screen, biochemical, quenched FRET | Replicase polyprotein 1ab (Severe acute respiratory syndrome coronavirus), P0C6X7 | recombinant SARS-CoV 3CLpro, quenched FRET peptide cleavage | inhibition, % at 6 µM | 290,000 tested, 0.14% active | AID 1706, 2009; in the data active = inhibition above about 12%
PrPC surface inh: inhibitors of human cell surface prion protein PrPC, primary screen, cell-based, TR-FRET | 370,000 tested, 0.43% active | Major prion protein (Homo sapiens), P04156 | TR-FRET read-out | inhibition, % at 13.8 µM; in the data active = inhibition above about 24%; also: 0% = median of the test wells and 100% = reference compound wells
SSB-PriA inh: inhibitors of Klebsiella pneumoniae PriA binding to SSB C-terminal tail, primary screen, biochemical, AlphaScreen | 430,000 tested, 0.6% active | inhibition, % at 33 µM | PriA–SSB C-terminal tail interaction (Klebsiella pneumoniae) | AlphaScreen SSBct-PriA binding, biotinylated peptide; in the data active = inhibition mostly above about 37%, no sharp cut-off; inactive = mostly below about 20%;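 also: plate controls were negative control peptide for no effect and reference peptide for full effect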
PrPC TRFRET cf: confirmation of inhibitors of cell surface human prion protein, confirmation, cell-based, TR-FRET; shares compounds with PrPC surface inh; cell surface PrPC level; inhibition, % at 13.8 µM; 1,500 tested, 65% active; in the data active = inhibition above about 25%
LD9 cytotox: cytotoxicity in LD9 cells, cytotoxicity control for cell surface PrPc inhibitor project, cell-based, luminescence, high throughput; shares compounds with PrPC surface inh; inhibition, % at 13.8 µM; luminescence viability; AID 743201, 2013; 1,500 tested, 29% active; in the data active = inhibition above about 9.5%
* hit, by the source's call; i = inactive; ? = inconclusive; . = no result shown. This is a sample that favours compounds with a hit; in the whole collection about 1.6% have one here.

SMILES	Vc quorum ag	PfHsp40 yeast	PrP UTR inh	3CLpro inhibitor	PrPC surface inh	SSB-PriA inh	PrPC TRFRET cf	LD9 cytotox
O=C(N1CCc2oncc2C1)C1(c2ccccc2)CCOCC1	.	.	.	.	.	-2	.	.
CCOc1cc(C2Nc3ccccc3C(=O)N2c2ccccc2)c(Br)cc1OCC(=O)O (stereo unspecified)	0	0	-14	1	93*	-10	63*	-4
O=C(CNC(=O)c1ccc(Br)o1)NCc1cccc(Cl)c1	-4	1	-8	-3	3	-6	.	.
Brc1ccc(-c2ccc(CNCc3ccccn3)o2)cc1	0	-1	-9	1	30*	23	49*	-3
S=c1nc[nH]c2c1cnn2-c1ccccc1	i	14	-12	2	36*	-21	43*	-1
Cc1ccc(COc2ccc(Br)cc2C=NO)cc1	.	.	.	.	.	-5	.	.
CN1CCN(C(CNC(=O)C(=O)Nc2cccc(C(F)(F)F)c2)c2ccc3c(c2)CCN3C)CC1 (stereo unspecified)	.	.	.	.	.	6	.	.
C[Se]C[C@@H](N)C(=O)O	i	3	-21	.	6	-1	.	.
CCN(CC)S(=O)(=O)c1ccc(N2CCOCC2)c(NC(=O)c2cccc3ccccc23)c1	-1	2	-8	1	-3	-2	.	.
CCCC[C@@H]1CNC(=S)N1CC1CCCCC1	0	1	-18	.	5	-7	.	.
CCOc1ccc(C2NC(=O)NC(c3ccccc3)=C2C(C)=O)cc1OC (stereo unspecified)	0	1	-6	3	27*	8	21	1
COc1cccc(N2CCN(c3nc(-c4ccccc4C)cc(=O)[nH]3)CC2)c1	i	108*	-3	2	31*	21	33*	14*
CCCN1C(=O)c2[nH]nc(-c3cc(Cl)c(C)cc3O)c2C1c1ccc(O)c(OC)c1 (stereo unspecified)	0	1	-10	2	26*	18	10	-7
CC(C)(C)CCNc1nc(-c2ccccn2)nnc1-c1ccccc1	.	.	.	.	28*	.	27*	34*
Cn1ccs/c1=N\S(=O)(=O)c1ccc(F)cc1	-6	0	1	3	2	.	.	.
Cc1ccc(C2C(C#N)=C(N)SC(N)=C2C#N)cc1	0	3	-26	2	91*	1	86*	1
Cc1ccc(C=NNc2cn[nH]c(=O)n2)o1	.	.	.	.	.	5	.	.
C=C(C)C(=O)Nc1cccc(C2=NOC3(C2)C[C@@H](C(N)=O)N(C(=O)[C@H]2CCC(=O)N2)C3)c1 (stereo partly specified)	i	-1	-11	.	50*	-5	38*	-2
O=C1C(Nc2ccc(O)cc2)=C/C(=N/S(=O)(=O)c2cccs2)c2ccccc21	0	15	-9	7	46*	.	59*	99*
N#C/C(=C(/O)C(Cl)c1ccccc1)c1nc2ccccc2s1 (stereo unspecified)	.	1	-40	7	43*	-10	38*	-2
COc1ccc(C(=O)Nc2ccc(-c3cn4ccsc4n3)cc2)cc1S(=O)(=O)N1CCOCC1	-6	1	0	-5	77*	-5	51*	-3
COc1ccc(S(=O)(=O)C(CNC(=O)CN2C(=O)c3ccccc3C2=O)c2cccs2)cc1 (stereo unspecified)	.	.	.	.	.	-8	.	.
CCOc1ccc(/C(O)=C2/C(=O)C(=O)N(c3ccccn3)C2c2ccc(C)cc2)c(C)c1 (stereo unspecified)	i	0	-8	6	40*	.	52*	-3
CN(C)c1cc[n+](C(C(=S)Nc2ccc(SC(F)F)cc2)=C([O-])c2ccccc2)cc1	.	.	.	.	.	-8	.	.
C=CCNC(=O)C(=O)Nc1cc(C)nc2ccccc12	.	.	.	.	.	0	.	.
SMILES	Vc quorum ag	PfHsp40 yeast	PrP UTR inh	3CLpro inhibitor	PrPC surface inh	SSB-PriA inh	PrPC TRFRET cf	LD9 cytotox
COc1cc(C=NO)nc(-c2ccccn2)c1	-6	?	44	.	37*	83*	33*	22*
COc1ccc(OC)c(-c2csc(NC(=O)Cn3[nH]c(=O)c4ccccc4c3=O)n2)c1	i	0	2	1	27*	7	25*	38*
CCOc1ccc(C(NC(=O)CC)c2c(O)ccc3ccccc23)cc1 (stereo unspecified)	i	3	-22	2	1	-4	.	.
CCCN1CCCc2cc(CCNC(=O)C(=O)NC(C)C)ccc21	.	.	.	.	.	22	.	.
CCc1nc2ccccc2[nH]c1=O	0	-2	1	4	37*	-16	0	-6
CCS(=O)(=O)c1ncc(Cl)c(C(=O)Nc2ccc(S(=O)(=O)N3CCC(C)CC3)cc2)n1	i	1	-6	4	79*	-5	38*	100*
Clc1cccc(Nc2ncnc3c2cnn3-c2ccccc2)c1	0	0	-52	.	12	-18	.	.
CC(=O)Nc1ccc(S(=O)(=O)NC[C@H](O)c2ccoc2)c(C)c1	.	.	.	.	.	0	.	.
CCCOc1ccc(/C(O)=C2\C(=O)C(=O)N(c3ccccn3)C2c2ccccc2F)cc1C (stereo unspecified)	1	-1	7	7	44*	.	89*	-3
COc1cccc(OC)c1C(=O)NCCn1nc(-c2ccncc2)cc1C1CC1	.	.	.	.	.	-5	.	.
N#Cc1ccc(NCCc2ccccn2)c([N+](=O)[O-])c1	5	1	2	5	-35	3	.	.
CCN1CCc2c(sc(NC(=O)c3ccc(S(=O)(=O)N4CCCCCC4)cc3)c2C(=O)NC)C1	-1	1	2	0	52*	-14	-24	-3
Cc1cc(C(=O)CSc2nc3ccccc3[nH]2)c(C)n1CC1CCCO1 (stereo unspecified)	i	-1	9	-1	44*	11	34*	38*
CC(=O)[C@H]1[C@H](CCc2ccccc2)NC(=O)N(Cc2ccccc2)[C@@H]1C	-1	-1	-52	.	-1	-1	.	.
Cc1cc(Nc2ccc(Br)cc2)c2c([N+](=O)[O-])ccc(C)c2n1	.	.	.	.	.	55	.	.
CCC(C)C(NC(=O)CCCNC(=O)CCC(=O)OC1O[C@H]2OC3(C)CC[C@H]4[C@H](C)CCC(C1C)C24OO3)C(=O)O (stereo partly specified)	1	2	-14	3	28*	.	31*	22*
CC(NC(=O)CSc1ccc(S(=O)(=O)N2CCOCC2)cn1)c1ccc(Cl)cc1Cl (stereo unspecified)	-2	0	-16	.	27*	-4	5	3
NC(=S)NN=Cc1nccc2c(C(F)(F)C(F)(F)C(F)(F)F)cccc12	i	.	.	.	28*	.	29*	60*
Clc1cccc(-c2ccccn2)n1	.	.	.	.	.	14	.	.
O=C(NCCn1cnc2ccsc2c1=O)c1n[nH]c2c1CCCC2	.	.	.	.	.	-8	.	.
COc1ncc(NC(=O)C2CCN(S(C)(=O)=O)CC2)cn1	.	.	.	.	.	-15	.	.

From PubChem
